JMJD2A Tudor = JMJD2A Tudor domain (human) inhibition; Potency, µM (titrated, usually from 114 µM), most hits filed as inhibitors; O75164; AID 504339; 4.4% of 390,000 active; AlphaScreen JMJD2A-Tudor / H3K4me3 peptide binding; further: nearly all actives have a fitted effect of over 50% in size
BAZ2B inh = blocks human BAZ2B. AlphaScreen BAZ2B-H3K14Ac peptide displacement. Potency, µM (highest dose often 114 µM), most hits filed as inhibitors. Q9UIF8. 4.4% of 360,000 active; further: nearly all actives have a fitted effect of over 60% in size
Target sequence (Q9UIF8 whole entry, looked up): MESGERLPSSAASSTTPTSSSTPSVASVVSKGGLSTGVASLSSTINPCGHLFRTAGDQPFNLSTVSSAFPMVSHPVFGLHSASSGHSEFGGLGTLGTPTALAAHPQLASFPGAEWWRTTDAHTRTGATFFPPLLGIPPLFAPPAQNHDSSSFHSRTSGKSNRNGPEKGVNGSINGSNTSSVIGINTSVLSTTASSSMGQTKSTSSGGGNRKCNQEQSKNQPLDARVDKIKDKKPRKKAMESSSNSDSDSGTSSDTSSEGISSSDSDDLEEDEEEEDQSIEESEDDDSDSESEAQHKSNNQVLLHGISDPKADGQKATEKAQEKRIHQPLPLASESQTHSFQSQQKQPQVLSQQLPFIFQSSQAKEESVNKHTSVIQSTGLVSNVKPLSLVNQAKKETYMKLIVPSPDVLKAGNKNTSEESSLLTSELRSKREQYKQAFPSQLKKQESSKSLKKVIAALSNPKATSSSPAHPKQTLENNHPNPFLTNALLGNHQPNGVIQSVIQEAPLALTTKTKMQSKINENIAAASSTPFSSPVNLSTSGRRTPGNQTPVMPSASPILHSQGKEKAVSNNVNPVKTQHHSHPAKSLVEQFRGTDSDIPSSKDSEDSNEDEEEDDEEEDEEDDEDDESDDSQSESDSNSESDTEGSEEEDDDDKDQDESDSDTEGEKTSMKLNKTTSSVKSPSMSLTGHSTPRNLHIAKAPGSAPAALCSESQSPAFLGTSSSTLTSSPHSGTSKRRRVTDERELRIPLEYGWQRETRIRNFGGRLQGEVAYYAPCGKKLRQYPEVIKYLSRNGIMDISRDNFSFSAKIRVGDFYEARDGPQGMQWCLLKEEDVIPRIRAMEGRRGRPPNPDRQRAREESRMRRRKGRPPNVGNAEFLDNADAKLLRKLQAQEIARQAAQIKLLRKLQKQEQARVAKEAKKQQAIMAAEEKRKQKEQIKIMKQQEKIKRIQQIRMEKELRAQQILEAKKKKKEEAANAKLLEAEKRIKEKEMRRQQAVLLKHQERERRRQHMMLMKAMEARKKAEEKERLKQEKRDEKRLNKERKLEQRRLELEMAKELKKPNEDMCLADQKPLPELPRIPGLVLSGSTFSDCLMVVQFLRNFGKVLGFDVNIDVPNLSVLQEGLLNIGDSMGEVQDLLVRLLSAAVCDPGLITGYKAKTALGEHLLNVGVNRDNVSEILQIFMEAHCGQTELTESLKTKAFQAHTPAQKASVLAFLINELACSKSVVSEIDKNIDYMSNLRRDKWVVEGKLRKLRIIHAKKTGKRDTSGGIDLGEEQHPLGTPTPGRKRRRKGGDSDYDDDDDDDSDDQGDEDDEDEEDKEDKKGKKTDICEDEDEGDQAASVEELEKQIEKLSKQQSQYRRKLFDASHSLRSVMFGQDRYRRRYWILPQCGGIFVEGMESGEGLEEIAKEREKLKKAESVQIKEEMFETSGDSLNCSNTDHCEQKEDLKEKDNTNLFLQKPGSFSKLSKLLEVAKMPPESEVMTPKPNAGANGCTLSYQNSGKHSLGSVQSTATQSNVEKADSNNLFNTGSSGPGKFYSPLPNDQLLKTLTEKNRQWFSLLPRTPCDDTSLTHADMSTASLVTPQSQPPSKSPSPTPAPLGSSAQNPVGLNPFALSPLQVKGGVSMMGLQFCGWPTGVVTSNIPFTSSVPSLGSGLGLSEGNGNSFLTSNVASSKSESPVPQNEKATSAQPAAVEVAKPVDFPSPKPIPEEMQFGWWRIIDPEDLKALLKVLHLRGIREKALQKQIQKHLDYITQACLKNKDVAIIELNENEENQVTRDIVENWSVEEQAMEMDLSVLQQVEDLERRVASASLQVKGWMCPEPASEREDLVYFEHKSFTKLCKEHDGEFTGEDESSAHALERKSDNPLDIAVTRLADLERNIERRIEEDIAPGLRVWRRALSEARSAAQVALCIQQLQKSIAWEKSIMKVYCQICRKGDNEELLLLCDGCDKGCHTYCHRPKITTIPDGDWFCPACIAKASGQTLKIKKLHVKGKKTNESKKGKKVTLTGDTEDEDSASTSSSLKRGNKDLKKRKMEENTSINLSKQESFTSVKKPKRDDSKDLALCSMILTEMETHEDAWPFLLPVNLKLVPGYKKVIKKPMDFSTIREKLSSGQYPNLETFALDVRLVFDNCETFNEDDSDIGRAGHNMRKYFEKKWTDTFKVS
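Multi-concentration screen (max 110 uM) measuring displacement of acetylated histone H3 peptide from BAZ2B by AlphaScreen, using 50 nM protein, 50 nM peptide and 10 ug/mL streptavidin donor plus Ni-chelate acceptor beads.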
HP1b binding inh = HP1-beta chromodomain-methylated histone interaction inhibition; P83916; AlphaScreen HP1-beta / biotin-H3K9me3 peptide binding; Potency, µM (series often up to 114 µM), hits mostly inhibitors; 0.56% of 390,000 active; further: nearly all actives have a fitted effect of over 70% in size
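HP1-beta protein (50 nM final) preincubated 30 min at room temperature with biotinylated H3(1-18)K9me3 peptide (50 nM) in PBS pH 7.4, 0.01% Tween-20, then compound added for 30 min. AlphaScreen streptavidin donor/nickel chelate acceptor beads (10 ug/mL final), 30 min dark, luminescence read.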
Sfp inh = blocks B. subtilis Sfp PPTase activity; Q9F4F7; Biochemical Sfp PPTase activity, qHTS; Potency, µM, most hits filed as inhibitors; 3.5% of 310,000 active;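 further: the enzyme is Sfp with the accession as filed and its product quenches rhodamine fluorescence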
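Fluorescence-quenching assay with 15 nM Sfp, 5 uM rhodamine-CoA and 12.5 uM BHQ-2-labelled ybbR peptide in pH 7.6 Hepes/MgCl2 buffer. Enzyme was pre-incubated with compound for 15 min at room temperature. Rate was taken from the 30-min fluorescence change (525/598 nm).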
G9a block = blocks human histone lysine methyltransferase G9a; Q96KQ7; G9a H3K9 monomethylation, AlphaScreen, 2 h; Potency, µM (series often up to 102 µM), hits mostly inhibitors; 8.8% of 350,000 active; further: nearly all actives have a fitted effect of over 75% in size
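Step 1: enzyme (final 20 nM) with compound, 15 min RT. Step 2: substrate peptide 500 nM and SAM 20 uM, 2 h RT. Step 3: anti-H3K9me1 antibody and AlphaScreen beads, 10 min, then plate read.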
PLK1 PBD inh = inhibitors of human PLK1 polo-box domain binding | Plk1 PBD binding of FITC phosphopeptide, fluorescence polarization | Potency, µM, most hits filed as inhibitors | 2.8% of 360,000 active | AID 720504; further: series mostly up to about 57 µM; nearly all actives have a fitted effect of over 65% in size
Hits are given with their value; . = inactive; ? = inconclusive; / = not tested or not shown; ! = not active in a repeat; [ ] = dose if it differs, or a comment. Most compounds without a hit are left out; they make up all but 12% or so of the library. The call rests on the fitted dose curve; in most records, active means well fitted curve in the direction sought with a large enough effect; inconclusive means small, poorly fitted or top-dose-only effect, or another doubt; inactive means no such curve, though single readings can be large; an effect the other way counts as inactive or inconclusive.

SMILES	JMJD2A Tudor	BAZ2B inh	HP1b binding inh	Sfp inh	G9a block	PLK1 PBD inh
O=C(CCCc1ccccc1)Nc1ccnn1C1CCN(Cc2ccc(CO)o2)CC1	.	.	.	.	/	.
NS(=O)(=O)c1ccc(NCC2COc3ccccc3O2)c([N+](=O)[O-])c1 (stereo not given)	.	.	.	.	50.1µM	.
CCOC(=O)c1cc(OC(=O)c2cccc(F)c2)n(-c2ccccc2)n1	?	?	.	/	.	/
COc1ccc(/C=C/C(=O)O)cc1S(=O)(=O)NCc1cccnc1	.	.	.	.	?	.
S=c1[nH]ccn1-c1cccc(Cl)c1	7.9µM	.	.	.	?	?
CC(C)(C)OC(=O)N[C@@H](Cc1ccccc1)c1nnc(S(=O)(=O)Cc2ccccc2)o1	/	.	/	8.9µM	11µM	/
O=C(N/N=C/c1ccc(O)cc1O)/C(=C/c1ccccc1)CCO	79µM	.	.	.	.	.
Oc1c(Cl)cc(Cl)cc1CNc1nccs1	.	.	.	.	79.4µM	.
CCC(C)(C)n1nnnc1CN(Cc1cc2cc(OC)ccc2[nH]c1=O)C1CCCC1	.	.	.	.	.	.
COc1ccc(/C(C)=N/NC(=O)c2nnn(-c3nonc3N)c2-c2ccccc2)cc1	.	?	.	.	50.1µM	.
Cc1ccccc1CNC(=O)c1ccccc1NC(=O)c1nsc2ccccc12	.	.	.	/	.	/
O=C1c2cccc3c([N+](=O)[O-])c(O)cc(c23)C(=O)N1Nc1ccccc1	?	?	?	.	20µM	26.7µM
Cc1cccn2c(=O)c3cc(S(=O)(=O)c4ccccc4)c(=N)n(Cc4ccco4)c3nc12	.	.	.	56.2µM	.	.
O=C(C1CCN(Cc2ccc(F)cc2)CC1)N(CCc1ccccc1)Cc1ccccc1	6.31µM	?	?	.	12.6µM	.
CCOc1ccc2cc(S(=O)(=O)N3CCOCC3)ccc2c1	.	.	.	.	4.5µM	?
Cc1ccc(NC(=O)C2CCN(C(=O)[C@@H]3Cc4ccccc4CN3)CC2)cc1	.	.	.	.	56.2µM	.
CCOc1ccc(NCc2cccn2-c2nnc(N3CCC(C(=O)NCCCN4CCCCC4C)CC3)s2)cc1 (stereo not given)	40µM	?	.	.	50µM	.
CC(C)(O)CC[C@@H](O)[C@](C)(O)C1CC[C@@]2(O)C3=CC(=O)[C@]4(O)C[C@@H](O)[C@@H](O)C[C@]4(C)C3CC[C@]12C (stereo not given in full)	.	.	.	/	.[2.33 µM]	.
O=C(COc1ccc(Br)cc1)N1CCN(c2ccc([N+](=O)[O-])c(N3CCCCC3)c2)CC1	?	.	.	.	35µM	.
N#Cc1c(-c2cccs2)nc(SCc2ccc(Cl)cc2)[nH]c1=O	?	?	.	79.4µM	.	21.2µM
OC(COCC1COc2ccccc2O1)CN1CCN(c2ccccn2)CC1 (stereo not given)	45µM!	.	.	.	.	.
COC1C[C@@H](O[C@@H]2C(C)C(=O)OC(C)C(C)[C@H](OC(C)=O)C(C)C(=O)[C@@]3(CO3)CC(C)C(OC3OC(C)CC(N(C)C)[C@H]3OC(C)=O)C2C)OC(C)[C@@H]1OC(C)=O (stereo not given in full)	/	/	/	.	.[2.33 µM]	/
COc1cc(CNCCCSc2nnnn2C)cc(Br)c1OC	.	.	.	/	.[12.7 µM]	/
COc1ccc2[nH]c(C)c(CN3CCCCC3)c(=O)c2c1	.	.	.	.	.[12.7 µM]	.
O=C(Cc1ccccc1)Nc1sc2c(c1C(=O)Nc1ccccc1Cl)CCCC2	.	.	.	/	7.1µM	/
SMILES	JMJD2A Tudor	BAZ2B inh	HP1b binding inh	Sfp inh	G9a block	PLK1 PBD inh
CCN1C(=O)S/C(=C/c2ccc(Oc3ccc([N+](=O)[O-])cn3)c(OC)c2)C1=O	.	.	.	.	?	.
COc1ccc(S(=O)(=O)N2CCOC2CNC(=O)C(=O)NCCCN2CCOCC2)cc1OC (stereo not given)	.	/	.	/	/	.
Cc1cccc(N2CCN(c3ccc(N4C(=O)CCCC4=O)cc3[N+](=O)[O-])CC2C)c1 (stereo not given)	?	28.2µM	?	.	?	.
COc1ccc2[nH]c(C)c(CCNC(=S)Nc3cc(C)ccc3C)c2c1	.	.	.	.	.	.
Cc1noc(C)c1-c1ccc2ncnc(NCc3ccco3)c2c1	.	/	/	.	/	/
COc1ccc(C(CCN2CCOCC2)c2c(OC)cc(OC)c3c(-c4ccccc4)cc(=O)oc23)cc1 (stereo not given)	?	/	.	?	?	.
Cc1ccc(OCC(=O)Nc2nnc(S(=O)(=O)N3CCc4ccccc43)s2)cc1	.	.	.	/	.	/
CCOC(=O)/C(C)=N/NC(=O)c1cccc([N+](=O)[O-])c1	.	.	.	.	.	.
CC(=O)Nc1ccc(-c2csc(N/N=C\c3ccncc3)n2)cc1	?	.	.	20µM	8.9µM	.
O=C(c1cnccn1)N1CCC2(CC1)CN(Cc1ccccc1)C2	/	/	/	.	.[12.7 µM]	/
COc1ccc(C(=O)N=S2CCN(C(=O)c3ccc(Cl)cc3)CC2)cc1	.	.	.	.	25µM	.
Cc1ccc(C(=O)CC2(O)C(=O)N(CCc3ccccc3)c3ccc(Br)cc32)o1 (stereo not given)	.	.	.	7.94µM	?	.
O=C(Nc1ccc(N2CCOCC2)nc1N1CCOCC1)c1cccc(C(F)(F)F)c1	.	.	.	.	/	.
CCOc1ccccc1NC(=O)C(=O)NCCc1sc(-c2cccc(F)c2)nc1C	.	.	.	/	.	/
Cn1cc(-c2nc3cnc(N4CCNCC4)nc3n(C3CC3)c2=O)c2ccccc21	/	/	/	.	.[0.501 µM]	/
COc1ccc2[nH]cc(CCNc3ncncc3-c3ccc(N(C)C)cc3)c2c1	/	/	/	.	/	/
Cn1c(SCC(=O)N/N=C/C=C/c2ccccc2[N+](=O)[O-])nc2ccccc21	.	.	.	.	.	.
CCOC(=O)c1cc(S(=O)(=O)N2CCC(C)CC2)cn1C	.	.	.	.	/	.
CN(C(=O)Cn1nnc(-c2ccccc2)n1)C1CCS(=O)(=O)C1 (stereo not given)	.	.	.	/	.	.
CC(C)CS(=O)(=O)C1=NSC2=NC(=O)/C(=C\c3ccc(OC(=O)c4ccco4)cc3)C(=N)N21	.	?	.	.	/	23.8µM
Cc1cccc(NS(=O)(=O)c2ccc3[nH]c(=O)oc3c2)c1C	.	/	.	/	/	.
COc1c(Cl)cc(Cl)cc1CNCCO	.	.	.	.	.	.
Cc1ccc(S(=O)(=O)NNC(=O)CCCCC(=O)NNS(=O)(=O)c2ccc(C)cc2)cc1	.	.	.	.	45µM	.
COC(=O)c1ccc(/C=C/c2ccc3cccc(OC(C)=O)c3n2)cc1	.	.	.	17.8µM	.	.
COc1ccc(/C=C(\C#N)C(=O)Nc2cc(S(=O)(=O)N3CCOCC3)ccc2N2CCCC2)cc1	?	?	?	35.5µM	7.94µM	6.7µM
